Compounds with a hit are over-represented: about 2.6% of the library has one in this group of screens.
p53ts 32C kill – kills p53ts cells at the permissive temperature; H1299-p53A138V at 32C, ATP luminescence viability, 24 h; Potency, µM (top dose mostly 46.1 µM), for the others: at the highest dose activity change, negative = cytotoxicity, most hits filed as cytotoxic; 130,000 compounds, 0.93% hits; AID 924;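 also: 0% = DMSO and -100% = full killing by reference compound; nearly all actives have a fitted effect of over 55% in size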
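H1299-p53 A138V cells (temperature-sensitive p53) exposed 24 h to up to 46 uM compound at 32C, where p53 is wild-type in conformation. Viability read as ATP luminescence and normalised to DMSO and 100 uM tamoxifen. AC50 fitted with the Hill equation.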
p53ts 39C tox – p53ts cell cytotoxicity, nonpermissive temperature. 130,000 compounds, 1.5% hits. AID 902. H1299-p53A138V viability at 39C, ATP luminescence, 24 h. Potency, µM (series often up to 46.1 µM), for inactives: at the highest dose activity change, negative = cell killing, usual class: cytotoxic; also: nearly all actives have a fitted effect of over 55% in size
FLuc inh – firefly luciferase inhibition; P08659; purified firefly luciferase, luminescence, 8 min; Potency, µM (doses to about 57.1 µM), for the others: at the top dose activity change, negative = inhibition, hits mostly inhibitors; 72,000 compounds, 2.2% hits; also: nearly all actives have a fitted effect of over 40% in size
Target sequence (P08659 whole entry, looked up): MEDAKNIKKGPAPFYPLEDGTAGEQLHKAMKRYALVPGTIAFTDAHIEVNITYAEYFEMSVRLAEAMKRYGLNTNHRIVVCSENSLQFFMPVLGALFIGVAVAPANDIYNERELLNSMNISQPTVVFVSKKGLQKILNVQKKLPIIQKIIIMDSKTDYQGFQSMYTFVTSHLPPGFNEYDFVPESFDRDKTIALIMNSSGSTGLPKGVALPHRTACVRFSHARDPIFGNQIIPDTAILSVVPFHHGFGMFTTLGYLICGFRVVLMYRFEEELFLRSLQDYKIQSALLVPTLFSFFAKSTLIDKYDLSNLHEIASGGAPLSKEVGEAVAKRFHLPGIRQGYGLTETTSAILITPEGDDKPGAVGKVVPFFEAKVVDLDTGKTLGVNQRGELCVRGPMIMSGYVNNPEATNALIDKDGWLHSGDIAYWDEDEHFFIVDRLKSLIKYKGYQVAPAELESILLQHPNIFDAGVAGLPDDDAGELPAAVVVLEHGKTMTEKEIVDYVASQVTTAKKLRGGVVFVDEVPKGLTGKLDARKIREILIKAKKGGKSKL
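Inhibition of light generation by firefly luciferase from ATP and luciferin was profiled with concentration-response curves per sample, ATP held at 10 uM within the enzyme's linear range. Plates were read by luminescence after an 8-minute ambient incubation.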
Starred values were filed as active, the others as inactive; ? = inconclusive; · = no result given; [ ] = another dose, or the depositor's remark. Calls follow the shape of the dose curve; as a rule, active = well fitted curve in the direction sought with a large enough effect; inconclusive = small, poorly fitted or top-dose-only effect, or another doubt; inactive = no such curve, though single readings can be large; an effect the other way counts as inactive or inconclusive. Unless noted, % is scaled to controls: 0 for no effect and ±100 for the full control effect; potency is read from the fitted curve at half-maximal effect.

SMILES | p53ts 32C kill | p53ts 39C tox | FLuc inh
O=C(CN1C(=O)CCSc2ccc(S(=O)(=O)N3CCCC3)cc21)Nc1cccc(F)c1 | -10% | 0% | ·
CCn1c(-c2ccc(N(C)C)cc2)nc2ccccc21 | 3% | 4% | 1%
Cc1nnc(NC(=O)c2nc(S(=O)(=O)Cc3ccccc3)ncc2Cl)s1 | ? | 16µM* | ·
COc1ccc2nc3c(cc2c1)c(NC(=O)c1cccs1)nn3CC(C)C | ? | -21% | 13µM*
COC(=O)c1ccc(-n2c(/C=C\c3cccc(Br)c3)nc3ccccc3c2=O)cc1 | -8% | -22% | ·
Nc1cccc(-c2cn3ccsc3n2)c1 | ? | 25µM* | ·
Cc1nnc(NC(=O)c2ccc3c(c2)C(=O)N(CC2CCCO2)C3=O)s1 (centres undefined) | -8% | 7% | -21%
O=c1[nH]cnc2c1nc(Cl)n2C1OC(CO)C(O)C1O (centres undefined) | 0% | -2% | ·
Cc1ccc(NC(=O)Nc2nnc(SCC(=O)N(C(C)C)C(C)C)s2)cc1 | -13% | -15% | ·
CC[C@H](C)[C@@H]1O[C@]2(CC[C@@H]1C)C[C@H]1C[C@H](CC=C(C)[C@@H](O[C@@H]3C[C@H](OC)[C@H](O[C@@H]4C[C@H](OC)[C@H](O)[C@H](C)O4)[C@H](C)O3)[C@@H](C)C=CC=C3CO[C@@H]4[C@@H](O)C(C)=C[C@@H](C(=O)O1)[C@]34O)O2 | ? | 13µM* | 5%[25.5 µM]
O=C1NCCCC2c3c(cc(Br)c(O)c3Br)OC12N1CCOCC1 (centres undefined) | 9% | 9% | 2%
CCCCOc1ccc(OCCCN2CCOCC2)cc1 | -18% | -14% | -2%[25.5 µM]
COc1ccc2c(c1OC)C(=O)N1c3ccccc3C(=O)N(c3ccccc3F)C21 (centres undefined) | · | · | -2%[25.5 µM]
Cc1nnc(N2CCC(C(=O)NC(C)C)CC2)c2nn(-c3ccccc3)c(C)c12 | 4% | -7% | ·
Clc1ccc(-c2cn3cc(Cc4ccccc4)sc3n2)cc1 | ? | 6.3µM* | ·
COc1ccc(NC(=O)c2ccc(-c3ccc(-c4noc(C)n4)cc3C)cc2)cc1OCCN(C)C | 25µM* | 7.9µM* | 0%
O=C(CC1Nc2ccccc2NC1=O)c1ccccc1 (centres undefined) | ? | ? | 13µM*
O=C(O)c1ccccc1NS(=O)(=O)c1cccc2ccccc12 | 2% | -2% | ·
CC(C)n1c(-c2ccc(N(C)C)cc2)nc2ccccc21 | ? | ? | 13µM*
CCCCN(C)CCCNC(=O)Cn1ncc2c3ccccc3n(Cc3ccccc3F)c2c1=O | -4% | 13µM* | ·
CC(=O)Nc1ccc(Nc2ncnc3c2c(-c2ccccc2)cn3-c2ccc(C)c(Cl)c2)cc1 | 12% | ? | ·
O=C(Nc1cccc(F)c1)N1CC[C@@]2(CCCNC2)C1 | -4% | 0% | 1%[11.4 µM]
Clc1ccc(-c2nnc(SCc3nc4ccccc4[nH]3)o2)c(Cl)c1 | 1% | -8% | ·
O=C(CSc1nnnn1-c1ccc(Cl)cc1)NC(=O)Nc1ccc2c(c1)OCCO2 | -7% | -20% | 2.5µM*
COc1ccccc1Nc1nc2ccccc2[nH]1 | ? | ? | 13µM*
SMILES | p53ts 32C kill | p53ts 39C tox | FLuc inh
COC(=O)c1cc2oc(C)cc2n1CC(=O)Nc1ccc(C)cc1C | 7% | -20% | ·
O=C(O)/C=C\C(=O)Nc1cccc2c1-c1ccccc1C2=O | 5%[9.22 µM] | 0%[9.22 µM] | 1%[11.4 µM]
COc1ccccc1-c1cc(C(F)(F)F)nc(S(=O)(=O)CCCC(=O)NC(C)C)n1 | ? | ? | 2%
Cc1ccccc1OCC(=O)N(Cc1ccc(N(C)C)cc1)CC1CCCO1 (centres undefined) | 2% | -29% | ·
CC(C)Cn1cc(C(=O)NCC2CCCO2)c2c3ccccc3n(C)c2c1=O (centres undefined) | 15% | -9% | -18%
CC1(C)CC2C1CCC1(C)OC1CCC2(C)O (centres undefined) | 0% | -5% | ·
COCCCNC(=O)C1CCN(c2nc3ccc(Cl)cc3[nH]2)CC1 | 22% | 20% | ·
Oc1ccccc1-c1nc(/C=C/c2ccccc2Cl)no1 | 7.9µM* | 7.9µM* | ·
Cc1c(C(=O)O)cnc2cc(-c3ccc(Cl)cc3)nn12 | 10µM* | ? | 13µM*
CN(Cc1ccccc1)C(=O)Nc1ccc2c(c1)N(C)C(=O)c1ccccc1S2 | ? | 13µM* | ·
COC(=O)c1ccc(NC(=O)c2ccc3c(c2)OCO3)cc1 | -15% | -15% | -7%
Cc1ccc(CNc2cc(C)nc3nc(-c4cccc(C)c4)nn23)cc1 | -3% | ? | ·
COc1ccc(-c2noc(-c3cccc(OC)c3OC)n2)cc1 | 13µM* | ? | ·
COCCCNC(=O)CN1C(=O)COc2ccc(S(=O)(=O)N3CCCC3)cc21 | 11% | -11% | ·
Cc1cc(C)cc(NC(=O)C2CCN(c3nc4ccccc4nc3C(F)(F)F)CC2)c1 | -7% | -9% | ·
CC(=O)c1cccc(NC(=O)Nc2ccc3c(c2)N(C)C(=O)CS3)c1 | ? | 20µM* | 16µM*
CCN1c2ccccc2-c2nc(SCC(=O)Nc3c(C)cc(C)cc3C)ncc2S1(=O)=O | 14% | 1% | ·
CCc1cccc(C)c1NC(=O)Cn1ccn(-c2cccc(OC)c2)c(=O)c1=O | -9% | -5% | ·
Cc1ccccc1OCC(O)Cn1nnc2ccccc21 (centres undefined) | -4% | 4% | ·
CCC(=O)Nc1ccc(NC(=O)c2cccc(OC)c2)nc1 | ? | -30% | 13µM*
CCc1cccc(C)c1NC(=O)CCn1c(=O)c2cccn2c2ccccc21 | -12% | -23% | ·
O=C(Nc1ccc(C(=O)N2CCOCC2)cc1)Nc1cccc(Cl)c1 | -14% | -22% | 16µM*
CCCN(CCC)CCCNC(=O)Cn1ncc2c3ccccc3n(Cc3ccccc3F)c2c1=O | -4% | ? | ·
COCCNc1nc(C)nc2c1nc(-c1ccccc1)n2CCN(C)C | 1% | 1% | ·
Cc1ccc(CNC(=O)Cc2c(C)c3c(cc(C)c4c(C)coc43)oc2=O)cc1 | 2% | -18% | ·
SMILES | p53ts 32C kill | p53ts 39C tox | FLuc inh
COc1ccc(Nc2nc3ccc(Cl)cc3n3nnnc23)cc1OC | -1% | -26% | ·
Cn1c(-c2ccc3ccccc3n2)nc2cnccc21 | ? | ? | 13µM*
Cc1ccc(NC(=O)CCSc2nc(-c3ccc4c(c3)OCO4)cc(C(F)(F)F)n2)c(C)c1 | -3% | ? | ·
COc1cc(/C=C\c2ccc(OC)cc2OC)cc(OC)c1 | -6% | -14% | -5%
COc1ccc(Cn2c(=O)[nH]c3cc(C(=O)N4CCN(c5cc(Cl)ccc5C)CC4)ccc3c2=O)cc1 | 4% | 6% | ·
CCOc1ccc(-n2c(=O)c3c(C)c(C(=O)N(C)C)sc3n(CC(=O)Nc3c(C)cc(C)cc3C)c2=O)cc1 | -14% | -15% | ·
Cc1ccc(Cl)cc1-n1ncc2c(NC3CCCCC3)ncnc21 | -1% | 4% | ·
CN(C)CCN(Cc1ccco1)C(=O)c1cc2c(s1)-c1ccccc1OC2 | -9% | 13µM* | ·
CCOC(=O)c1sc2ccccc2c1S(=O)(=O)Nc1ccc(OC)c(Cl)c1 | 22% | -30% | ·
C[C@@H]1CN(CCCn2c3ccccc3c3ccccc32)C[C@H](C)N1 | 16% | 25µM* | 0%
Cc1ccc(CNC(=O)CCCc2nnc3n(C)c(=O)c4sccc4n23)cc1 | -3% | 9% | ·
CC(=O)c1cccc(NC(=O)N2CCC(CN3CCCCC3)CC2)c1 | -6% | · | ·
COc1ccc2c(c1)c1c(c(=O)n(-c3ccc(OC)c(OC)c3)c(=O)n1Cc1ccccc1F)n2C | 3% | -7% | ·
COc1ccc(Nc2cc(C(=O)NCCCN3CCN(c4ccc(OC)cc4)CC3)c3ccccc3n2)cc1 | ? | 13µM* | ·
CCCC(=O)Nc1ccc(-c2nc3cc(C)ccc3o2)cc1 | ? | -27% | 4µM*
Cc1ccc(C(=O)Nc2ncc(Cc3ccc(F)cc3)s2)o1 | -17% | -13% | 20µM*
O=C(Nc1cccc2nsnc12)c1ccc2c(c1)OCCO2 | ? | ? | 20µM*
O=C(Nc1cccc2nsnc12)c1ccc(F)cc1 | 3% | 1% | -3%
COc1ccc(OC)c(NC(=O)Cn2c(=O)c3cccn3c3ccccc32)c1 | 50% | 7% | ·
